# Data from PubChem BioAssay.
# The source made the active and inactive calls.
# Assays:
# [1] = small molecules captured by biotinylated probe aFSTL3 – biochemical, small-molecule microarray, fluorescence 635/667, stem cell growth factor project, primary screen (AID 1064); details: higher = more signal;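 further: measures binding of the biotinylated anti-FSTL3 antibody to printed compounds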
# [2] = binders from COS7 lysate, DM2A8 probe, primary screen, torsin A project, cell lysate, small-molecule microarray, fluorescence 635/667 (AID 1065); details: higher = more signal, COS7 lysate expressing mutant human TOR1A
# [3] = small molecules captured by biotinylated probe aFGF2 – biochemical, small-molecule microarray, fluorescence 635/667, stem cell growth factor project, primary screen (AID 1067); details: higher = more signal;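 further: measures binding of biotinylated aFGF2 protein to printed compounds on slides; z-score merges feature fluorescence and signal-to-noise across triplicate slides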
# [4] = small molecules captured by biotinylated probe aFGF10 – biochemical, small-molecule microarray, fluorescence 635/667, stem cell growth factor project, primary screen (AID 1071); details: higher = more signal;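 further: score merges 667 nm spot intensity and signal to noise from triplicate slides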
# [5] = molecular target: Neurogenic locus notch homolog protein 2 (Homo sapiens) (UniProt Q04721); experiment: small molecules binding Notch2 protein – biochemical, small-molecule microarray, 635 nm fluorescence, stem cell growth factors, primary screen (AID 1073); details: higher = more signal
# Neurogenic locus notch homolog protein 2 (Homo sapiens), sequence (Q04721 whole entry, looked up, canonical isoform): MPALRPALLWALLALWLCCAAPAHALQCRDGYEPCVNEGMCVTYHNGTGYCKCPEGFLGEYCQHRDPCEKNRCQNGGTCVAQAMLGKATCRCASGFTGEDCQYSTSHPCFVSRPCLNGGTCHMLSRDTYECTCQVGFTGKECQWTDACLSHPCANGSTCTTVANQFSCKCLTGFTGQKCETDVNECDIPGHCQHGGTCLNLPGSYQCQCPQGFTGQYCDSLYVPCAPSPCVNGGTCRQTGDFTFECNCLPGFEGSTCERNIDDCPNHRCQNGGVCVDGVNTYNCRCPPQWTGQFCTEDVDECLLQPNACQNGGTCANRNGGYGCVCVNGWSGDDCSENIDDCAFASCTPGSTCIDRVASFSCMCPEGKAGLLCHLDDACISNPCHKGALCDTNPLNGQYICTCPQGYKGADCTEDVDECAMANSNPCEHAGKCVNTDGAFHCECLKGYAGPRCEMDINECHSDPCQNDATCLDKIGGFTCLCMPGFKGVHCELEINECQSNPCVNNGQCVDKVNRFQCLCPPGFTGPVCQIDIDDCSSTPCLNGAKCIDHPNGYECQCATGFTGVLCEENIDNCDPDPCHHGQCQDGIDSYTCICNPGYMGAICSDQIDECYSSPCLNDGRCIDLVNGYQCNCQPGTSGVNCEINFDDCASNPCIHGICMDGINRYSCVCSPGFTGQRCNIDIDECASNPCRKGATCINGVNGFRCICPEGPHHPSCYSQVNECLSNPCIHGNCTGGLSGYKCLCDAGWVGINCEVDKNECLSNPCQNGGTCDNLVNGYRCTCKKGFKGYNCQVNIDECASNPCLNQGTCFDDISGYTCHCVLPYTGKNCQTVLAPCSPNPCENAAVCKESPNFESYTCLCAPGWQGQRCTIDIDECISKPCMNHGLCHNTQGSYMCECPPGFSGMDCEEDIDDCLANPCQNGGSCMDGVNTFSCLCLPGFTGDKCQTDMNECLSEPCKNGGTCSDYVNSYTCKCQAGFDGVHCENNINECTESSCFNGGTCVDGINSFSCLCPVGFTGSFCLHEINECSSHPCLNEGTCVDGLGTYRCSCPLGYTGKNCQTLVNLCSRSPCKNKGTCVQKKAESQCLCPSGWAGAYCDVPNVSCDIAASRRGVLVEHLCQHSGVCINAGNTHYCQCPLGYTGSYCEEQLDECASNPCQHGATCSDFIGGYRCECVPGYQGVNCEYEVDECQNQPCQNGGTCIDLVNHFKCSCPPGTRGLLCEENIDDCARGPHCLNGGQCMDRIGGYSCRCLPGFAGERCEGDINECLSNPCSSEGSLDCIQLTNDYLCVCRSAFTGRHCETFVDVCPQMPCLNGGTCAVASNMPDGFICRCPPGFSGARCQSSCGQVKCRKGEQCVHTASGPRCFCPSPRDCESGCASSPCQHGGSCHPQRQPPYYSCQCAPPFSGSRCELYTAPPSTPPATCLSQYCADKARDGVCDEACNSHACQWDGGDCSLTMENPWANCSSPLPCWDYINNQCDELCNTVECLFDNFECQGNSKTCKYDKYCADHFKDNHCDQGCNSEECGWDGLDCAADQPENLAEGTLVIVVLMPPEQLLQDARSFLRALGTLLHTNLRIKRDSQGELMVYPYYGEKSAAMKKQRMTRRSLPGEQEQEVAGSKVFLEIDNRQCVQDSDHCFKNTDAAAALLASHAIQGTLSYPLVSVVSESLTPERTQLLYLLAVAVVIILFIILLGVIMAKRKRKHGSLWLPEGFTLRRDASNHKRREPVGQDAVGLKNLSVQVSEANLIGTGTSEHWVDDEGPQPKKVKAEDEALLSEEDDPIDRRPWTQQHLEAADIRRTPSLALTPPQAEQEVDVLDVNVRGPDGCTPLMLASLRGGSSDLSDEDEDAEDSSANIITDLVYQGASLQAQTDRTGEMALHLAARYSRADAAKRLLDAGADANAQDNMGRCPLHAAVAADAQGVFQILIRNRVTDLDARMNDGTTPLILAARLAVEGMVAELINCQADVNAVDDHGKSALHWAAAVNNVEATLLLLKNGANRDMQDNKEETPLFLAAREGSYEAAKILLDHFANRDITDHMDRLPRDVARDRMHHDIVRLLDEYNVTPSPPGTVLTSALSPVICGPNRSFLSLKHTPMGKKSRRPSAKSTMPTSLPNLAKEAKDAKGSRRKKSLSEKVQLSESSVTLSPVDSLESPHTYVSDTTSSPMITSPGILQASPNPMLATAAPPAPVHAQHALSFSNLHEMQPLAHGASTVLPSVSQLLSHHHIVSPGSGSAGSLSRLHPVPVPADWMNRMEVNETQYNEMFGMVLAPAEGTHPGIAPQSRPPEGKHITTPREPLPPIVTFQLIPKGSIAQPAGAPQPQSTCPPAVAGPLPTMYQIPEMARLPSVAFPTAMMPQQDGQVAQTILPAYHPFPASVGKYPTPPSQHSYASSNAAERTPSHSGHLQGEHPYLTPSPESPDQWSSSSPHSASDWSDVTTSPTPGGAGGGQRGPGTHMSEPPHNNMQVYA
# [6] = molecular target: Pro-neuregulin-1, membrane-bound isoform (Homo sapiens) (UniProt Q02297); experiment: small molecules binding neuregulin-1 protein – biochemical, small-molecule microarray, fluorescence 635/667, psychiatric disease protein project, primary screen (AID 1075); details: NRG1 binding, 635 nm fluorescence, higher = more signal;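 further: score combines 667 nm spot fluorescence with signal to noise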
# Pro-neuregulin-1, membrane-bound isoform (Homo sapiens), sequence (Q02297 whole entry, looked up, the tested form may be a part, canonical isoform): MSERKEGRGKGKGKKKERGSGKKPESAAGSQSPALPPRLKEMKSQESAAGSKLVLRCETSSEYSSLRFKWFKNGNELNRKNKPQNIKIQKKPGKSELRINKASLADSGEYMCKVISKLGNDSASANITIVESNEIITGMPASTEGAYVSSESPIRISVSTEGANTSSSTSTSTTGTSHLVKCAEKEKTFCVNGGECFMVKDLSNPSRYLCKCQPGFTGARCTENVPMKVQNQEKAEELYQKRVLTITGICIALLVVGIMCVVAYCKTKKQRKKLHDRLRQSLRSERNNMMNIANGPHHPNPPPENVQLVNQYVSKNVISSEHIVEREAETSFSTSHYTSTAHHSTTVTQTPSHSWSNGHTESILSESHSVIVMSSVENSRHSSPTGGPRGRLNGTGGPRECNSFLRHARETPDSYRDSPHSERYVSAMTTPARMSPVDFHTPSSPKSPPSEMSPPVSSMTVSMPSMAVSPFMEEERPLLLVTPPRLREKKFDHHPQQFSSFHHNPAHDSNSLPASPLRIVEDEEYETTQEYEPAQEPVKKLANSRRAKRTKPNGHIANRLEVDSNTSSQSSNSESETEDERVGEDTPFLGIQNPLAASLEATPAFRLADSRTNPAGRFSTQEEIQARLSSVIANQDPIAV
# [7] = test system: Neuregulin-1 EGF-like domain; experiment: small molecules binding NRG1 EGF domain – biochemical, small-molecule microarray, 635 nm fluorescence, primary screen (AID 1081); details: higher = more signal;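 further: binding of the protein to compounds printed on small-molecule microarray slides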
# [8] = FRG1 expression reporter modulators in myotubes – cell-based, C2C12 myotubes, firefly/Renilla luciferase, luminescence, FRG1 inhibition for FSHD, primary screen (AID 1084); details: FRG1 promoter luciferase, higher = more signal, called active from +8 up or from −8 down
# [9] = small molecules captured by biotinylated probe aFST – biochemical, small-molecule microarray, fluorescence 635/667, stem cell growth factor project, primary screen (AID 1086); details: higher = more signal;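 further: score merges 667 nm fluorescence with signal-to-noise of each printed compound spot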
# [10] = binders of probe aHhip on microarray, primary screen, stem cell growth factor project, biochemical, small-molecule microarray, fluorescence 635/667 (AID 1087); details: higher = more signal;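 further: score merges spot fluorescence at 667nm with spot signal to noise ratio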
# [11] = test system: PRMT1 (protein arginine N-methyltransferase 1); experiment: small molecules binding arginine methyltransferase PRMT1 – biochemical, small-molecule microarray, 635 nm fluorescence, primary screen (AID 1088); details: higher = more signal;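 further: binding of Prmt1 protein to compounds spotted on small-molecule microarray slides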
# [12] = growth effects on S. cerevisiae YJM789 – YJM789 clinical isolate, OD600, 24 h, basal, primary screen (AID 1089); details: higher = more signal, called active from +8 up or from −8 down;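 further: growth of clinical yeast isolate S. cerevisiae YJM 789 seeded 1000 cells per well; test concentration not given here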
# [13] = S. pombe growth modifiers, basal conditions – strain 972, OD600, 24 h, no modulator, primary screen (AID 1090);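 further: basal condition with compound alone and no growth modifier present; test concentration not given here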; details: S. pombe 972 growth, higher = more signal, called active from +8 up or from −8 down
# [14] = budding yeast growth modifiers under rapamycin – strain BY4716, OD600, 96 h, primary screen (AID 1091); further: test concentration not given here; details: S. cerevisiae BY4716 + rapamycin, higher = more signal, called active from +8 up or from −8 down
# [15] = molecular target: Torsin-1A-interacting protein 2 (Homo sapiens) (UniProt Q8NFQ8); experiment: small molecules binding lysate-expressed LULL1 – cell lysate, human LULL1 lysate, 635/667 nm fluorescence, primary screen (AID 1092); details: small-molecule microarray, hLULL1 lysate binding, 635 nm fluorescence; higher = more signal;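 further: probe is lysate of COS7 cells overexpressing human LULL1; score merges per-feature 667 nm fluorescence with signal-to-noise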
# Torsin-1A-interacting protein 2 (Homo sapiens), sequence (Q8NFQ8 whole entry, looked up): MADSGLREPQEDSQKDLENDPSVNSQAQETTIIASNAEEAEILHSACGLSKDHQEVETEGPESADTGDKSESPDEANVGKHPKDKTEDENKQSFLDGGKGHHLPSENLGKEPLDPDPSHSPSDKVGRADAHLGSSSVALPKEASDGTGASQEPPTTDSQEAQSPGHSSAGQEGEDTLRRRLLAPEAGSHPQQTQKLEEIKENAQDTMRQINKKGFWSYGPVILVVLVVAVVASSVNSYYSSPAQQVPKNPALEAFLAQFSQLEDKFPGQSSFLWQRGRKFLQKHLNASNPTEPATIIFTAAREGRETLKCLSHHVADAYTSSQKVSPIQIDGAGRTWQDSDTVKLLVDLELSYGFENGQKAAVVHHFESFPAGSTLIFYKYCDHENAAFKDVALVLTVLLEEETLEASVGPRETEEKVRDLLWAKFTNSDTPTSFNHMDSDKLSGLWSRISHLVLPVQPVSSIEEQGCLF
# [16] = optical density change of DRC41 E. coli – strain DRC41, OD650, 24 h, E. coli filamentation project, primary screen (AID 1093);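 further: MC1000 strain lacking acrAB efflux and sulA so SOS filamentation is blocked; test concentration not given here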; details: E. coli DRC41 growth, higher = more signal, called active from +8 up or from −8 down
# [17] = probe aLefty2 binding to arrayed compounds – biochemical, biotinylated probe, 635/667 nm fluorescence, primary screen (AID 1094); details: small-molecule microarray, higher = more signal;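 further: score merges spot fluorescence near 667 nm with spot signal-to-noise ratio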
# [18] = test system: Noggin (protein binding on small-molecule microarray); experiment: small molecules binding Noggin protein – biochemical, 635/667 nm fluorescence, primary screen (AID 1095); details: 635 nm fluorescence, higher = more signal;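 further: score merges 667 nm feature fluorescence with signal to noise over triplicate slides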
# [19] = molecular target: Neurogenic locus notch homolog protein 3 (Homo sapiens) (UniProt Q9UM47); experiment: small molecules binding NOTCH3 protein – biochemical, 635/667 nm fluorescence, primary screen (AID 1096); details: small-molecule microarray, 635 nm fluorescence, higher = more signal
# [20] = probe aEGFR binding to arrayed compounds – biochemical, biotinylated probe, 635/667 nm fluorescence, primary screen (AID 1097); details: small-molecule microarray, higher = more signal;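 further: probe is a biotinylated anti-EGFR antibody binding compounds printed on slides; score combines fluorescence near 667 nm and signal to noise of each spot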
SMILES,composite z-score [1],composite z-score [2],composite z-score [3],composite z-score [4],composite z-score [5],composite z-score [6],composite z-score [7],z-score [8],composite z-score [9],composite z-score [10],composite z-score [11],z-score [12],z-score [13],z-score [14],composite z-score [15],z-score [16],composite z-score [17],composite z-score [18],composite z-score [19],composite z-score [20]
COc1ccc(NC(=O)O[C@H]2[C@H](OC(=O)Nc3ccccc3)[C@@H](OC(=O)Nc3ccccc3)[C@@H](OC)O[C@@H]2CO)cc1,-0.279,0.672,-0.017,1.27,0.754,1.6,1.26,0.329 (inactive),0.23,-0.0618,1.55,2.09 (inactive),-0.0554 (inactive),-0.758 (inactive),3.27,-0.633 (inactive),-0.0666,1.62,0.822,-0.0054
Cc1ccc(S[C@]2(C(=O)O)CC(=O)N(Cc3cc(C(F)(F)F)cc(C(F)(F)F)c3)[C@@H]2c2ccc(CO)cc2)cc1,0.591,-0.378,-0.175,-1.71,-2.43,0.203,0.406,0.0661 (inactive),-0.395,-0.464,-0.224,0.952 (inactive),-0.539 (inactive),-0.0248 (inactive),1.53,-1.17 (inactive),-0.142,-1.6,-2.63,-0.373
NC(N)=NCCCn1cc(CNC(=O)[C@@H](N)Cc2ccccc2)nn1,0.236,0.236,0.0263,-0.0436,-0.0857,1.28,1.49,1.28 (inactive),0.044,0.0053,0.605,0.567 (inactive),-0.627 (inactive),-0.933 (inactive),1.14,-1.08 (inactive),0.0616,0.743,0.179,0.0221
COc1ccc([Si](C)(C)[C@H]2[C@H](CCn3cc([C@H](O)c4ccccc4)nn3)O[C@@]3(C(=O)N(Cc4ccc(N5C(=O)c6cccc7cccc5c67)cc4)c4ccccc43)[C@@H]2C)cc1,0.193,-0.241,-0.159,0.595,-0.715,0.45,1.1,-3.35 (inactive),-0.403,-0.0994,0.643,0.642 (inactive),1.17 (inactive),2.55 (inactive),0.277,0.021 (inactive),-0.0674,-0.162,-0.0817,-0.285
OCCCC1=CC(c2ccc(CN3CCCC3)cc2)N(Cc2sc3ccccc3c2Cl)CC1 (stereo not given),1.46,0.41,-0.221,0.828,0.72,0.65,1.27,-0.475 (inactive),0.0562,0.535,1.2,-0.72 (inactive),-14.3 (active),-0.628 (inactive),1.22,-0.271 (inactive),0.0998,0.895,0.686,0.148
CN1C(=O)C2C=CC(C(O)c3cccc4ccccc34)N(N3CCCCC3)C2C1=O (stereo not given),0.827,1.12,-0.0122,0.691,1.48,1.67,1.19,1.09 (inactive),0.785,0.0873,1.55,-0.0899 (inactive),1.13 (inactive),0.579 (inactive),2.86,-1.09 (inactive),0.101,0.354,1.1,0.299
COc1cc(OC)c(C(O)C2C=CC3C(=O)N(c4ccccc4)C(=O)C3N2Nc2ccccc2)cc1Br (stereo not given),0.0555,-0.01,0.0393,0.208,0.878,1.66,0.936,0.203 (inactive),0.558,0.0139,1.2,-0.465 (inactive),1.09 (inactive),0.326 (inactive),2.53,-0.604 (inactive),0.167,0.0401,0.862,-0.0828
CCOC(=O)C1=CC[C@@H](c2ccccc2C(F)(F)F)N(S(=O)(=O)c2ccc(C)cc2)[C@H]1c1ccc(C#N)cc1,-0.0042,0.0813,0.0625,0.692,1.36,0.988,1.25,0.852 (inactive),1.11,-0.0024,0.884,-0.242 (inactive),1.2 (inactive),3.51 (inactive),2.56,-0.156 (inactive),-0.0099,0.292,1.03,-0.0061
NCCCCCNC(=O)[C@@H]1C[C@@H]2C(=O)NCC(=O)N2[C@@H]1c1cccc(OCCO)c1,-0.144,0.45,0.108,0.773,0.756,0.889,1.34,0.0981 (inactive),0.417,0.151,1.44,-0.0012 (inactive),-0.926 (inactive),0.267 (inactive),1.32,2.01 (inactive),0.086,1.35,0.712,-0.0158
[N-]=[N+]=NCc1ccccc1C[C@@]1(C(=O)N2CCCCC2)N=C(c2ccc(OCCCO)cc2)O[C@@H]1c1ccccc1,0.0156,0.317,-0.0958,0.108,1.09,1.15,0.825,-3.91 (inactive),0.301,-0.0457,0.424,0.591 (inactive),1.08 (inactive),32.6 (active),2.2,0.685 (inactive),-0.0261,-0.578,-0.426,0.159
COc1ccc(CCNC(=O)[C@@]2(Sc3ccc(C)cc3)CC(=O)N(C3Cc4ccccc4C3)[C@@H]2c2ccc(CO)cc2)cc1,0.183,0.737,0.153,-0.0334,1.43,0.591,1.29,-3.33 (inactive),0.384,0.866,1.54,0.593 (inactive),-0.468 (inactive),0.707 (inactive),1.88,-1.79 (inactive),0.0511,2.07,1.02,0.0707
